Source: PubChem BioAssay
Active and inactive are the calls of the source.

Assays:
[1] = anti-His antibody binders, primary screen, artefact control for SMM control protein annotation, biochemical, small-molecule microarray, 635 nm fluorescence (AID 1128); settings: anti-His Alexa647 antibody binding, higher = more signal;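 note: score merges feature fluorescence with signal-to-noise for each printed compound spot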
[2] = tested on: Human papillomavirus type 1a E7 protein (residues 1-88); assay: HPV1a E7 small-molecule binders, primary screen, biochemical, small-molecule microarray, residues 1-88, 635 nm (AID 1129); settings: small-molecule microarray binding, fluorescence 635 nm; higher = more signal
[3] = target: Focal adhesion kinase 1 (Homo sapiens) (UniProt Q05397); assay: small-molecule microarray binders of FAK, primary screen, biochemical, 635/667 nm fluorescence, BSA, DTT (AID 1130); settings: PTK2 binding, 635 nm fluorescence, higher = more signal;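 note: composite of spot emission at 667 nm and signal to noise over triplicate slides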
[4] = tested on: Fibrinogen (Alexa647-labelled); assay: fibrinogen binders on compound microarrays, profiling panel, artefact control for SMM control-protein annotation, biochemical, small-molecule microarray, 635/667 nm fluorescence (AID 1131); settings: fibrinogen-A647 binding fluorescence, higher = more signal;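 note: z-score merges 667 nm fluorescence with per-spot signal-to-noise over triplicate slides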
[5] = target: Follistatin (Homo sapiens) (UniProt P19883); assay: follistatin binders on small-molecule microarrays, primary screen, biochemical, small-molecule microarray, 635/667 nm fluorescence (AID 1132); settings: FST binding, 635 nm fluorescence, higher = more signal
[6] = target: Fibroblast growth factor 2 (Homo sapiens) (UniProt P09038); assay: FGF2 binders on small-molecule microarrays, primary screen, biochemical, small-molecule microarray, 635/667 nm fluorescence (AID 1133); settings: small-molecule microarray binding, FGF2, fluorescence 635/667; higher = more signal
[7] = mitochondrial membrane potential change in A549 cells, profiling panel, cell-based, JC-1 fluorescence, basal, 24 h, 100 nL (AID 1138); settings: higher = more signal;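 note: A549 lung adenocarcinoma cells under basal conditions with no added stimulus; test concentration not given here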
Lefty1 = Lefty1 binders on small-molecule microarrays, primary screen, biochemical, small-molecule microarray, 635/667 nm fluorescence (AID 1139); settings: small-molecule microarray binding, fluorescence 635/667; higher = more signal
[8] = tested on: wheat germ agglutinin (Triticum aestivum), Alexa647-labelled; assay: wheat germ agglutinin binders on compound microarrays, profiling panel, artefact control for SMM control-protein annotation, biochemical, small-molecule microarray, 635/667 nm fluorescence (AID 1140); settings: WGA-A647 binding, 635 nm fluorescence, higher = more signal;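 note: score merges 667 nm feature emission with signal to noise over triplicate slides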
[9] = target: Luciferin 4-monooxygenase (Photinus pyralis) (UniProt P08659); assay: firefly luciferase enzyme inhibitors, primary screen, biochemical, luminescence, purified enzyme, 2006 set (AID 1141); settings: SteadyGlo luminescence, 30 min, higher = more signal, called active from +8 up or from −8 down;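 note: cell-free assay with purified firefly luciferase at 100 ng per well in PBS; test concentration not given here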
[10] = tested on: Wnt5a (protein binding on small-molecule microarray); assay: Wnt5a binders on small-molecule microarray, primary screen, biophysical, 635/667 nm fluorescence (AID 1142); settings: 635 nm fluorescence, higher = more signal;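 note: fluorescence read at 667 nm with signal to noise per printed feature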
[11] = cell viability in Huh7 cells, primary screen, cytotoxicity control for HCV replication inhibitor project, CellTiter-Glo luminescence, basal, 48 h (AID 1143); settings: Huh7 HCV replicon, higher = more signal, called active from +8 up or from −8 down;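 note: Huh7 hepatoma cells carrying a hepatitis C replication reporter with no stimulus; test concentration not given here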
[12] = CREB reporter modulators without forskolin, primary screen, cell-based, PC12, CRE-LacZ reporter, unstimulated (AID 1145); settings: no forskolin, luminescence, 4.5 h, higher = more signal, called active from +8 up or from −8 down
[13] = CREB reporter modulators under forskolin, primary screen, cell-based, PC12, CRE-LacZ reporter, forskolin-stimulated (AID 1146); settings: luminescence, 4.5 h, higher = more signal, called active from +8 up or from −8 down;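 note: PC12 cells with 6xCRE LacZ reporter stimulated by forskolin 10 µM; beta-galactosidase reporter signal reflecting CREB driven transcription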
[14] = target: Streptavidin (Streptomyces avidinii) (UniProt P22629); assay: streptavidin binders on small-molecule microarray, primary screen, artefact control for SMM compound annotation, biophysical, 635/667 nm fluorescence (AID 1147); settings: streptavidin binding, higher = more signal;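 note: signal reflects streptavidin binding to arrayed compounds as a control protein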
[15] = small-molecule binders of probe aInhba, primary screen, biochemical, small-molecule microarray, 635/667 nm fluorescence (AID 1148); settings: higher = more signal;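 note: score merges 667nm spot fluorescence with signal-to-noise for antibody binding to printed compounds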
Torsin-1A (Homo sapiens) [16] = target: Torsin-1A (Homo sapiens) (UniProt O14656); assay: torsin A binders from cell lysate, primary screen, small-molecule microarray, wild-type, 635/667 nm (AID 1149); settings: COS7 hTOR1A-WT lysate, 635 nm fluorescence, higher = more signal
Torsin-1A (Homo sapiens) [17] = target: Torsin-1A (Homo sapiens) (UniProt O14656); assay: small-molecule binders of mutant TOR1A in lysate, primary screen, cell lysate, small-molecule microarray, COS7 lysate, 635/667 nm fluorescence (AID 1150); settings: COS7 hTOR1A mutant lysate, 635 nm fluorescence, higher = more signal;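 note: score pools 667 nm emission and signal to noise measuring lysate protein binding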
[18] = tested on: Sonic hedgehog protein (Shh); assay: small-molecule binders of Shh protein, primary screen, biochemical, small-molecule microarray, 635/667 nm fluorescence (AID 1151); settings: small-molecule microarray binding, 635 nm fluorescence; higher = more signal;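 note: Shh protein binding to compounds spotted on small-molecule microarray slides; score combines spot fluorescence intensity with signal-to-noise across triplicate slides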

Torsin-1A (Homo sapiens), sequence (O14656 whole entry, looked up): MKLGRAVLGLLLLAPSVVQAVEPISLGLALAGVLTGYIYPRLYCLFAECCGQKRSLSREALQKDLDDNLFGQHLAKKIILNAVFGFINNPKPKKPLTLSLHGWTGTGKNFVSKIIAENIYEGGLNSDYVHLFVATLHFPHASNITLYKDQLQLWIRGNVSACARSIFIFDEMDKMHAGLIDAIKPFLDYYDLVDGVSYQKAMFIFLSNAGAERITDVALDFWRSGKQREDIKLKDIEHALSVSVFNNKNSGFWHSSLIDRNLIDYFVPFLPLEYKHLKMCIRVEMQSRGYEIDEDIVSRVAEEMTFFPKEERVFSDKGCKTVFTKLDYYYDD
Fibroblast growth factor 2 (Homo sapiens), sequence (P09038 whole entry, looked up): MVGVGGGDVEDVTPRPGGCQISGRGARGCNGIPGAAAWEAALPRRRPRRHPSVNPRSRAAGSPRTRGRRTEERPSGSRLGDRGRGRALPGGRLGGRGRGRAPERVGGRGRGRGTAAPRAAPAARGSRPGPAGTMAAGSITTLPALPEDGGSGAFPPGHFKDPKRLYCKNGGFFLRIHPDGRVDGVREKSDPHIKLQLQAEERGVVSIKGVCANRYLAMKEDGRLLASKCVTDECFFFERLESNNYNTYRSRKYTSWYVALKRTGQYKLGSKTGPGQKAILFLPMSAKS
Luciferin 4-monooxygenase (Photinus pyralis), sequence (P08659 whole entry, looked up): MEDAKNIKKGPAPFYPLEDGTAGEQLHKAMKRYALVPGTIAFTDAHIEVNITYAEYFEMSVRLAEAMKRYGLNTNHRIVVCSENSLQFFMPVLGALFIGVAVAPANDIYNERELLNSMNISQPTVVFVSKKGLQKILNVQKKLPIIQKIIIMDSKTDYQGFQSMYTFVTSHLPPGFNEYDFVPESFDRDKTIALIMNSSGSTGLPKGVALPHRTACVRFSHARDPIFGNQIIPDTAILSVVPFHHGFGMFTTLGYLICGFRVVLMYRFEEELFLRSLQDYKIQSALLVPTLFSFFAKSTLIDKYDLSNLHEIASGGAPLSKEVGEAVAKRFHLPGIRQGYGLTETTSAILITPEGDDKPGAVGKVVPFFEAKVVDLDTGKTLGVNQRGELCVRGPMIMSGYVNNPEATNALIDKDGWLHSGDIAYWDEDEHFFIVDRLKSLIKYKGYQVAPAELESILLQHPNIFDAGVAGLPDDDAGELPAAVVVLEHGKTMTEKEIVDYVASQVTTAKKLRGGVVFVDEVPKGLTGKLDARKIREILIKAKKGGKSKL
Follistatin (Homo sapiens), sequence (P19883 whole entry, looked up): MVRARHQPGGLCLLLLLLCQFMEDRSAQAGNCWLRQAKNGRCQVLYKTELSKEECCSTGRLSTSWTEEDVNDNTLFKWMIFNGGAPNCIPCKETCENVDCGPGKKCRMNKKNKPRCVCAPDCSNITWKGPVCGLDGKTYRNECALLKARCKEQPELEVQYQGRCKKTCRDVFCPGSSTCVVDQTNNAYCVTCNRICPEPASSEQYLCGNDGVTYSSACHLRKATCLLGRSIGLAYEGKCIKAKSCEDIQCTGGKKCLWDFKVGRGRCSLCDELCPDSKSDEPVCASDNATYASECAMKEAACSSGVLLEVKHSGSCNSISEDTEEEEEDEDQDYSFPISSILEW
Focal adhesion kinase 1 (Homo sapiens), sequence (Q05397 whole entry, looked up): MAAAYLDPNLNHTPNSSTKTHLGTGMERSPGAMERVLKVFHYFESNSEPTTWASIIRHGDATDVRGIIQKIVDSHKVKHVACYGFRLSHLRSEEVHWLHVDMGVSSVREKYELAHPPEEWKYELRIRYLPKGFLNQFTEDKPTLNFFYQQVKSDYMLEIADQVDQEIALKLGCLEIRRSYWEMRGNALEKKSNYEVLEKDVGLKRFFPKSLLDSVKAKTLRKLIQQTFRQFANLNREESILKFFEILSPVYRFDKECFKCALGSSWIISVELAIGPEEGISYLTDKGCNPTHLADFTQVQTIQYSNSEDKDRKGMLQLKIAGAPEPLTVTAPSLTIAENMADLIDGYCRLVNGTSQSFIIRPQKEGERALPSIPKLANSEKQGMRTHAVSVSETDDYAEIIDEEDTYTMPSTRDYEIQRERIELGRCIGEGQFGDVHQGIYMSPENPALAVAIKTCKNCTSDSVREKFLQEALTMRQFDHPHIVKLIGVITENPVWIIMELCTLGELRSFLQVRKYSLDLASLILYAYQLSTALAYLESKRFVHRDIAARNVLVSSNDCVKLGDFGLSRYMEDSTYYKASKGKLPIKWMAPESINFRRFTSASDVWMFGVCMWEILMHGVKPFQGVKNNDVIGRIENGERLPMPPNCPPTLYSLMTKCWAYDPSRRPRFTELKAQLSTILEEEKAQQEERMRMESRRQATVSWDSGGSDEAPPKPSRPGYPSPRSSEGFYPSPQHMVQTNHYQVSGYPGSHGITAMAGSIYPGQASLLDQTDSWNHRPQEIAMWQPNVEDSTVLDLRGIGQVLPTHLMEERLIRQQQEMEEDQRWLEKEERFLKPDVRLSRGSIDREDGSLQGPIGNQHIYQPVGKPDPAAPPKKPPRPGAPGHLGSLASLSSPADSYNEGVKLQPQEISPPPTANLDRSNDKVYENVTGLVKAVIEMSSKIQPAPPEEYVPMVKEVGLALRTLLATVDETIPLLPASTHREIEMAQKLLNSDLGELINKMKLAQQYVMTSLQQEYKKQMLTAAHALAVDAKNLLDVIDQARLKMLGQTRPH
Streptavidin (Streptomyces avidinii), sequence (P22629 whole entry, looked up): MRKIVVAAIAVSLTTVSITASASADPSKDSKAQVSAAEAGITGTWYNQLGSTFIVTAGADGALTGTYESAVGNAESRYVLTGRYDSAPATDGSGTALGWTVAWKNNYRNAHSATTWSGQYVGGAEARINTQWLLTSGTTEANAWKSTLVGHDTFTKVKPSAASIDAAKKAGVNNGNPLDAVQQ

Row | Compound | composite z-score [1] | composite z-score [2] | composite z-score [3] | composite z-score [4] | composite z-score [5] | composite z-score [6] | z-score [7] | composite z-score (Lefty1) | composite z-score [8] | z-score [9] | composite z-score [10] | z-score [11] | z-score [12] | z-score [13] | composite z-score [14] | composite z-score [15] | composite z-score (Torsin-1A (Homo sapiens) [16]) | composite z-score (Torsin-1A (Homo sapiens) [17]) | composite z-score [18]
1 | CO[C@H]1O[C@H](CO)[C@@H](OC(=O)CCc2ccccc2)[C@@H]2OC(=O)[C@H](Cc3cccc(Br)c3)C/C=C/C[C@@H](Cc3cccc(Br)c3)C(=O)O[C@@H]12 | 0.345 | 0.399 | -0.0961 | 0.0162 | -1.19 | -0.706 | 0.309 | -0.752 | 0.978 | -1.07 (inactive) | -0.0182 | -3.47 (inactive) | -0.198 (inactive) | -0.896 (inactive) | -0.115 | -0.147 | 1.07 | 0.358 | -0.149
2 | CO[C@@H]1COC(=O)[C@H](C)NC(=O)CC=C[C@@H](C)[C@H](OC)COC(=O)[C@H](C)NC(=O)CC=C[C@H]1C | 0.284 | 0.207 | 0.0533 | 0.38 | 0.614 | 0.989 | 1.64 | 0.59 | 0.222 | -1.57 (inactive) | 0.151 | -0.164 (inactive) | -0.205 (inactive) | -0.759 (inactive) | 1.17 | 0.0659 | 0.678 | -0.0045 | 0.622
3 | C=CCNC(=O)[C@H]1[C@@H]2C(=O)O[C@@H](c3ccccc3)[C@@H](c3ccccc3)N2[C@@H](c2ccc(O)cc2)[C@]12C(=O)Nc1ccc(C#CCNC(N)=O)cc12 | -1.09 | -0.572 | 0.199 | -1.04 | 0.094 | -0.415 | -0.171 | -0.886 | -0.52 | -1.25 (inactive) | -0.261 | -0.23 (inactive) | -0.594 (inactive) | -0.759 (inactive) | -0.96 | 0.468 | -0.109 | 0.0926 | 0.103
4 | COC(=O)C[C@H]1O[C@]2(C(=O)N(C)c3ccccc32)[C@@H](C)[C@@H]1[Si](C)(C)c1ccc(OC)cc1 | 0.284 | 0.824 | 0.0035 | 0.728 | 0.328 | 0.792 | 0.569 | 1.33 | 0.332 | -0.274 (inactive) | 0.259 | -4.23 (inactive) | 2.23 (inactive) | -1.58 (inactive) | 0.781 | 0.138 | 0.639 | 0.236 | 0.661
5 | CO[C@H]1COC(=O)[C@H](CCSC)NC(=O)CC=C[C@@H](C)COC(=O)[C@@H](OCc2ccccc2)C=C[C@@H]1C | -0.155 | -0.762 | -0.36 | -1.22 | 1.18 | 1.46 | 0.676 | 1.63 | -1.02 | -1.12 (inactive) | 0.156 | 0.111 (inactive) | -0.0223 (inactive) | -0.48 (inactive) | -0.154 | -0.0762 | 2.88 | 2.85 | 1.93
6 | CO[C@@H]1COC(=O)[C@H](COCc2ccccc2)NC(=O)CC=C[C@@H](C)[C@H](OC)COC(=O)[C@H](COCc2ccccc2)NC(=O)CC=C[C@H]1C | -0.156 | -0.47 | -0.0624 | -0.201 | 0.59 | 0.622 | 0.952 | 0.886 | -0.915 | -0.901 (inactive) | 0.0648 | -0.853 (inactive) | 0.336 (inactive) | -0.401 (inactive) | -0.405 | -0.2 | 0.692 | 0.209 | 0.839
7 | CC(=O)NCCCC[C@@H]1NC(=O)[C@@H]2C[C@H](C(=O)NCCCCCNC(=O)CS)[C@H](c3ccc(O)cc3)N2C1=O | 0.133 | -0.265 | -0.295 | -0.786 | 1.44 | 0.746 | 1.18 | 1.4 | -0.802 | -1.88 (inactive) | 0.443 | -1.62 (inactive) | -0.134 (inactive) | -1.45 (inactive) | -0.654 | -0.179 | 0.0918 | 0.324 | 1.49
8 | O=C1O[C@@H](c2ccccc2)[C@@H](c2ccccc2)N2[C@@H](c3ccccc3OCCO)[C@]3(C(=O)Nc4ccc(C#CC5=CCCCC5)cc43)[C@@H](C(=O)O)[C@H]12 | 1.91 | 1.19 | 0.705 | 0.934 | 1.14 | 0.301 | -2.32 | 0.699 | 1.17 | -5.86 (inactive) | 0.26 | -4.37 (inactive) | 0.245 (inactive) | 13.7 (active) | 0.841 | -0.0006 | 0.13 | 0.261 | 0.195
9 | CN(C)CCCC[C@@H]1NC(=O)[C@@H]2C[C@H](C(=O)O)[C@H](c3ccc(O)cc3)N2C1=O | 1.34 | 0.704 | 0.324 | 0.166 | 1.37 | 1.35 | -0.0467 | 1.64 | 0.176 | -0.486 (inactive) | 0.471 | -3.87 (inactive) | 0.415 (inactive) | -0.183 (inactive) | 0.0842 | 0.174 | 0.939 | 0.395 | 1.92
10 | COC(=O)C1=C(C)N(Cc2ccccc2)c2c(C(=O)OC)c(C(=O)OC)c(C(=O)OC)c(=O)n2[C@@H]1c1ccccc1 | -0.0074 | 0.436 | 0.39 | 0.437 | 0.321 | 0.528 | 0.813 | 0.27 | 0.292 | -1.01 (inactive) | 0.191 | -0.233 (inactive) | 4.26 (inactive) | -1.23 (inactive) | 0.125 | 0.0503 | 0.285 | 0.505 | 0.426
